Test results as given in PubChem BioAssay (NCI).
This is part of a sample that, as a whole, favours compounds with a hit. Of some 79,000 tested, about 15% had one in any assay. Activity calls are given as the source filed them. No stated cut-off is given here; in the data, active means growth inhibition above about 70%; inactive means the rest. *1 amine or outer side, *2 acyl side, *3 side chain or, on linkers, in order; H or OH if unused. Where a SMILES comes first, the peptide text is derived from it. Bridges are numbered along the chain shown (N, C = ends). [ ]: non-standard residue; d: D form. The star is where a group is joined. ξ: configuration not given here. ξOrn(4,5-diOH) = O=C(C(CC(O)C(O)N[*:3])N[*:1])[*:2]; ξhTyr(βξ-OH,γξ-OH) = NC(C(=O)O)C(O)C(O)c1ccc(O)cc1; ξPro(3ξ-OH,4ξ-Me) = CC1CNC(C(=O)O)C1O; X1 = CCCCC/C=C/C/C=C\CCCCCCCC(=O)*; Hyp = O=C(O)[CH]1C[CH](O)CN1

What was measured:
[1] = NCI Yeast Anticancer Drug Screen. Data for the rad50 strain (AID 155);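 further: 0% = growth of vehicle-only cultures of the same strain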; details: S. cerevisiae rad50 strain growth inhibition, hits give high values
In short: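 Vehicle-treated cultures provide the reference for the growth inhibition reported for compound-exposed, repair-deficient yeast.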

[2] = NCI Yeast Anticancer Drug Screen. Data for the mec2-1 strain (AID 157); details: S. cerevisiae mec2-1 strain, hits give high values
In short: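 Readout is yeast growth inhibition, normalised to vehicle-treated controls, in the mec2-1 strain exposed to compound.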

[3] = NCI Yeast Anticancer Drug Screen. Data for the sgs1 mgt1 strain (AID 161);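 further: 0% = growth of cultures given vehicle only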; details: S. cerevisiae sgs1 mgt1 strain, hits give high values
In short: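 Growth of a repair-deficient yeast mutant was monitored after compound treatment and expressed as inhibition relative to vehicle-treated cultures.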

[4] = NCI Yeast Anticancer Drug Screen. Data for the cln2 rad14 strain (AID 165);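 further: 0% = growth equal to vehicle treated cultures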; details: S. cerevisiae cln2 rad14 strain, hits give high values
In short: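 Relative to vehicle controls, growth inhibition of compound-treated cln2 rad14 yeast was recorded.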

[5] = NCI Yeast Anticancer Drug Screen. Data for the bub3 strain (AID 167); details: S. cerevisiae bub3 mutant strain, hits give high values
In short: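 Mutant yeast screening strain plus compound; vehicle-treated cultures serve as the 0% inhibition reference.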

[6] = NCI Yeast Anticancer Drug Screen. Data for the mlh1 rad18 strain (AID 175); details: S. cerevisiae mlh1 rad18 strain growth inhibition, hits give high values
In short: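 Test agents were incubated with a yeast strain of defined genotype (DNA damage repair defect). Inhibition of growth was derived by comparison with vehicle-exposed cultures.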

[7] = at 5.0 µM (retest, dose inferred, filed as 0.5)
[8] = at 50.0 µM (retest, dose inferred, filed as 5.0)

Measured: growth inhibition

CCCCC/C=C/C/C=C\CCCCCCCC(=O)NC1CC(O)C(O)NC(=O)C2C(O)C(C)CN2C(=O)C(C(C)O)NC(=O)C(C(O)C(O)c2ccc(O)cc2)NC(=O)C2CC(O)CN2C(=O)C(C(C)O)NC1=O (stereo not drawn) (X1-[ξOrn(4,5-diOH)]T[Hyp][ξhTyr(βξ-OH,γξ-OH)]T[ξPro(3ξ-OH,4ξ-Me)]; lactam 1-C; configuration not given here)
inactive: [1]; [7] 3% | [2]; [7] 51% | [3]; [7] 51% | [4]; [7] 9% | [5]; [7] 11% | [6]; [7] 40%
active: [1]; [8] 93% | [1]; at 50.0 µM 89% | [2]; [8] 98% | [2]; at 50.0 µM 90.8% | [3]; [8] 93% | [3]; at 50.0 µM 90.3% | [4]; [8] 95% | [4]; at 50.0 µM 83.8% | [5]; [8] 97% | [5]; at 50.0 µM 89.9% | [6]; [8] 96% | [6]; at 50.0 µM 88.6%

Cc1ccc(Cc2n[nH]c(=O)[nH]2)cc1
inactive: [1]; [7] 32% | [1]; [8] 35% | [1]; at 50.0 µM -28.9% | [2]; [7] 18% | [2]; [8] 14% | [2]; at 50.0 µM -45.1% | [3]; [7] 30% | [3]; [8] 33% | [3]; at 50.0 µM -35.7% | [4]; [7] 17% | [4]; [8] 30% | [4]; at 50.0 µM -2.5% | [5]; [7] 26% | [5]; [8] 22% | [5]; at 50.0 µM -26.3% | [6]; [7] 45% | [6]; [8] 52% | [6]; at 50.0 µM -31.6%

O=C(Oc1ccc(O)c2ccccc12)c1ccccc1
inactive: [1]; [7] 0% | [1]; [8] 2% | [2]; [7] -3% | [2]; [8] 6% | [3]; [7] 1% | [3]; [8] -16% | [4]; [7] -7% | [4]; [8] -5% | [5]; [7] -5% | [5]; [8] 5% | [6]; [7] -7% | [6]; [8] 7%
active: [1]; at 50.0 µM 98.7% | [2]; at 50.0 µM 98.6% | [3]; at 50.0 µM 98.3% | [4]; at 50.0 µM 98.5% | [5]; at 50.0 µM 98.5% | [6]; at 50.0 µM 97.2%

C=C1N(S(=O)(=O)c2ccc(C)cc2)C(=O)OCC12CCCC2
inactive: [1]; [7] -22% | [1]; [8] 3% | [1]; at 50.0 µM 2.2% | [2]; [7] -15% | [2]; [8] -21% | [2]; at 50.0 µM -1.5% | [3]; [7] -21% | [3]; [8] 9% | [3]; at 50.0 µM 20% | [4]; [7] -21% | [4]; [8] 5% | [4]; at 50.0 µM 8.9% | [5]; [7] -16% | [5]; [8] 43% | [5]; at 50.0 µM 54.2% | [6]; [7] -24% | [6]; [8] -2% | [6]; at 50.0 µM 3.5%

Cc1ccc(/C=C/C(=O)/C=C/c2ccc(C)o2)o1
inactive: [1]; [7] 50% | [1]; at 50.0 µM 65.8% | [2]; [7] 45% | [3]; [7] 49% | [4]; [7] 42% | [4]; at 50.0 µM 39% | [5]; [7] 47% | [5]; [8] 68% | [6]; [7] 62%
active: [1]; [8] 97% | [2]; [8] 99% | [2]; at 50.0 µM 71.3% | [3]; [8] 97% | [3]; at 50.0 µM 75% | [4]; [8] 81% | [5]; at 50.0 µM 75% | [6]; [8] 98% | [6]; at 50.0 µM 92.4%

Cc1c2cc[n+]([O-])cc2c(C)c2c1oc1ccccc12
active: [1]; [8] 99% | [2]; [8] 98% | [3]; [8] 98% | [4]; [8] 99% | [5]; [8] 99% | [5]; at 50.0 µM 95.2% | [6]; [8] 98%
inactive: [1]; [7] 65% | [1]; at 50.0 µM 50.5% | [2]; [7] 34% | [2]; at 50.0 µM 46.6% | [3]; [7] 13% | [3]; at 50.0 µM 42.4% | [4]; [7] 23% | [4]; at 50.0 µM 50.8% | [5]; [7] 32% | [6]; [7] 22% | [6]; at 50.0 µM 55.1%

c1ccc2c(c1)CC1c3[nH]c4ccccc4c3CCN21 (stereo not given)
active: [1]; at 50.0 µM 88.3% | [2]; at 50.0 µM 76.9% | [3]; at 50.0 µM 82.8% | [4]; at 50.0 µM 88.2% | [5]; at 50.0 µM 77.7% | [6]; at 50.0 µM 74%
inactive: [1]; [7] -6% | [1]; [8] -5% | [2]; [7] 9% | [2]; [8] 6% | [3]; [7] -8% | [3]; [8] -10% | [4]; [7] 22% | [4]; [8] 31% | [5]; [7] 6% | [5]; [8] 23% | [6]; [7] 7% | [6]; [8] 3%

CC(=O)OC12CCC3C4CC=C5CC(O)CCC5(C)C4C(=O)C3C1(C)N1CC(C)CC(O)C1C2C (stereo not given)
active: [1]; at 50.0 µM 74.5% | [5]; [8] 74%
inactive: [1]; [7] 7% | [1]; [8] 40% | [2]; [7] 10% | [2]; [8] 42% | [2]; at 50.0 µM 59.5% | [3]; [7] 5% | [3]; [8] 68% | [3]; at 50.0 µM 62.2% | [4]; [7] 18% | [4]; [8] 62% | [4]; at 50.0 µM 56.9% | [5]; [7] 16% | [5]; at 50.0 µM 64.2% | [6]; [7] -23% | [6]; [8] 59% | [6]; at 50.0 µM 47%

O=C1c2ccccc2C(=O)c2cc(S(=O)(=O)Cl)ccc21
active: [1]; [8] 99% | [1]; at 50.0 µM 76.1% | [2]; [7] 97% | [2]; [8] 99% | [3]; [7] 94% | [3]; [8] 98% | [4]; [8] 99% | [5]; [7] 98% | [5]; [8] 99% | [5]; at 50.0 µM 72.5% | [6]; [8] 99% | [6]; at 50.0 µM 75.8%
inactive: [1]; [7] 68% | [2]; at 50.0 µM 60.9% | [3]; at 50.0 µM 69.2% | [4]; [7] 55% | [4]; at 50.0 µM -49.5% | [6]; [7] 59%

Cc1ccc(NC(=O)CC2SC(N)=NC2=O)cc1C (stereo not given)
active: [1]; at 50.0 µM 87.5% | [2]; at 50.0 µM 89.3% | [3]; at 50.0 µM 91.2% | [4]; at 50.0 µM 80.2% | [5]; at 50.0 µM 89.1% | [6]; at 50.0 µM 90.3%
inactive: [1]; [7] -1% | [1]; [8] -1% | [2]; [7] 3% | [2]; [8] 8% | [3]; [7] -2% | [3]; [8] 5% | [4]; [7] 8% | [4]; [8] 4% | [5]; [7] 0% | [5]; [8] -4% | [6]; [7] -1% | [6]; [8] 6%
